# Tests used:
# Experiment in all cases: DAPPL (digital affinity profiling via proximity ligation, sequencing); 10 mM Tris-HCl pH 7.5, 50 mM NaCl, 1 mM DTT, 4% glycerol, room temperature, 30 min; GST-TFs on glutathione beads, 16-mer random dsDNA library, 0.1% formaldehyde crosslink after washing; high values mean tight binding
# FLI1 = molecular target: T1, FLI1 (Homo sapiens, UniProt Q01543 1-452); details: protein: recombinant; tags: N-terminal GST; dsDNA, one strand shown
# T1 sequence: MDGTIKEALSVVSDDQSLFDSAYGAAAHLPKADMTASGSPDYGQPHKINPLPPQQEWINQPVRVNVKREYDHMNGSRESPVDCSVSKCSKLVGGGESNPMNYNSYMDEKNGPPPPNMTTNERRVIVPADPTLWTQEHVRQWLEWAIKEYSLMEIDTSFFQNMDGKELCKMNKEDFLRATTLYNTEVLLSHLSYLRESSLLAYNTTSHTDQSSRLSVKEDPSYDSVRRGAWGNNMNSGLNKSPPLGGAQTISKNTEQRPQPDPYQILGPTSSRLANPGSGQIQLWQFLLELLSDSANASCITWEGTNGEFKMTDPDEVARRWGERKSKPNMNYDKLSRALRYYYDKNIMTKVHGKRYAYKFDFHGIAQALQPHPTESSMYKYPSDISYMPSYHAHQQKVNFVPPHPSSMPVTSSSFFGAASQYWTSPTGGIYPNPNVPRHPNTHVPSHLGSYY
# Summary of the method: (§1)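 GST fusions of human transcription factors were expressed in yeast and captured with glutathione beads. Once given DNA barcodes and pooled alongside a tag-only sample, they were incubated for 30 min at room temperature with 200 nmole of a random double-stranded 16-mer DNA library in Tris/NaCl/DTT/glycerol buffer, then washed, crosslinked (0.1% formaldehyde), proximity-ligated, PCR-amplified and sequenced on an Illumina NextSeq500. The binding signal of each hexamer is its read frequency for a factor divided by its frequency for the tag-only sample.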
# ELK1 = molecular target: T2, ELK1 (Homo sapiens, UniProt P19419 1-428); details: protein: recombinant; tags: N-terminal GST; dsDNA, one strand shown
# T2 sequence: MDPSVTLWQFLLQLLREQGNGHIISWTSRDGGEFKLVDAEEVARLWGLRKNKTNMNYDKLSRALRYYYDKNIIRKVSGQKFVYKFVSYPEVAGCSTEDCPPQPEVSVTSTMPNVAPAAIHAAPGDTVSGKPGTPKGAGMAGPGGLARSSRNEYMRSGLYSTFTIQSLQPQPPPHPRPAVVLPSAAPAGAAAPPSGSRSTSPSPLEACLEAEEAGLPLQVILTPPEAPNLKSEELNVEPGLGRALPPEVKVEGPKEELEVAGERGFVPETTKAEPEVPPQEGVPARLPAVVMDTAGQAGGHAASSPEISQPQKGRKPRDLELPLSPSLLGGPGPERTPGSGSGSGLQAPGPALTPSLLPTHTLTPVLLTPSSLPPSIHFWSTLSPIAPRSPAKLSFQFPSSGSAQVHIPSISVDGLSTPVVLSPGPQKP
# Summary of the method: as §1
# GABPA = molecular target: T3, GABPA (Homo sapiens, UniProt Q06546 1-454); details: protein: recombinant; tags: N-terminal GST; dsDNA, one strand shown
# T3 sequence: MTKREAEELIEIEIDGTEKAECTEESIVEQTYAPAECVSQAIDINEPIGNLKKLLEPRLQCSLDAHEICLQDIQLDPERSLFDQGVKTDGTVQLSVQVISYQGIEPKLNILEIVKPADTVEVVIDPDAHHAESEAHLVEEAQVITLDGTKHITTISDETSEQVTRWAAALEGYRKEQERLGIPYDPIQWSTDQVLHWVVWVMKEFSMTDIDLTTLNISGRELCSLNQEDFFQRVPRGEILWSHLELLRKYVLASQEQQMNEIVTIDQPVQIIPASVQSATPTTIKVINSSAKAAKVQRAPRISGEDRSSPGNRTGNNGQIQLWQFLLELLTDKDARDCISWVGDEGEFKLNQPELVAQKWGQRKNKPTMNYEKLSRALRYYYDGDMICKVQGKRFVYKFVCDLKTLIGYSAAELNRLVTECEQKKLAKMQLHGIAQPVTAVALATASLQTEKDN
# Summary of the method: as §1
# ERG = molecular target: T4, ERG (Homo sapiens, UniProt P11308 1-479); details: protein: recombinant; tags: N-terminal GST; dsDNA, one strand shown
# T4 sequence: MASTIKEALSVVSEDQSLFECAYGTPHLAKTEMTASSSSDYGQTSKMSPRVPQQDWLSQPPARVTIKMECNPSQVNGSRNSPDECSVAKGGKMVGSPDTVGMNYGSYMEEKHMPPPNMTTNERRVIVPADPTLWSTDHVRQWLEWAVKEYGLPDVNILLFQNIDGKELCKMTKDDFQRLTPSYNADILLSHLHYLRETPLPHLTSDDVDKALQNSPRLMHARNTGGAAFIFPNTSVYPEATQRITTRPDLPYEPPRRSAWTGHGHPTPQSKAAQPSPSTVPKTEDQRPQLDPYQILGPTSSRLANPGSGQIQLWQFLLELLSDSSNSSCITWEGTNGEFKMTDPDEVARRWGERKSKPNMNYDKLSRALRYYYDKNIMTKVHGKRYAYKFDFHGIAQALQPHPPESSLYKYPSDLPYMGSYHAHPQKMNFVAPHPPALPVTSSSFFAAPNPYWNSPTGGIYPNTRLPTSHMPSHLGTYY
# Summary of the method: as §1
# ELF1 = ELF1 (Homo sapiens, UniProt P32519 1-619); details: protein: recombinant; tags: N-terminal GST; dsDNA, one strand shown
# Summary of the method: as §1
# EHF = molecular target: T5, EHF (Homo sapiens, UniProt Q9NZC4 1-300); details: protein: recombinant; tags: N-terminal GST; dsDNA, one strand shown
# T5 sequence: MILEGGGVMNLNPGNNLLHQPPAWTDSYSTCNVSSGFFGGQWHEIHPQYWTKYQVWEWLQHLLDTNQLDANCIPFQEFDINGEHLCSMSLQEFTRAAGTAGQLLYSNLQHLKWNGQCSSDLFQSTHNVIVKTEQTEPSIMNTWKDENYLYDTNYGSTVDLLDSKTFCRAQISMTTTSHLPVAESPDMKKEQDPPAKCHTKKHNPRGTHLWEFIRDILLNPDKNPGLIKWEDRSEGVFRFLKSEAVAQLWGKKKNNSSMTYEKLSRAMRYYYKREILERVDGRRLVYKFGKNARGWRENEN
# Summary of the method: as §1
# SPI1 = SPI1 (Homo sapiens, UniProt P17947 1-270); details: protein: recombinant; tags: N-terminal GST; dsDNA, one strand shown
# Summary of the method: as §1
# SPIB = SPIB (Homo sapiens, UniProt Q01892 1-262); details: protein: recombinant; tags: N-terminal GST; dsDNA, one strand shown
# Summary of the method: as §1
# ELK3 = molecular target: T6, ELK3 (Homo sapiens, UniProt P41970 1-407); details: protein: recombinant; tags: N-terminal GST; dsDNA, one strand shown
# T6 sequence: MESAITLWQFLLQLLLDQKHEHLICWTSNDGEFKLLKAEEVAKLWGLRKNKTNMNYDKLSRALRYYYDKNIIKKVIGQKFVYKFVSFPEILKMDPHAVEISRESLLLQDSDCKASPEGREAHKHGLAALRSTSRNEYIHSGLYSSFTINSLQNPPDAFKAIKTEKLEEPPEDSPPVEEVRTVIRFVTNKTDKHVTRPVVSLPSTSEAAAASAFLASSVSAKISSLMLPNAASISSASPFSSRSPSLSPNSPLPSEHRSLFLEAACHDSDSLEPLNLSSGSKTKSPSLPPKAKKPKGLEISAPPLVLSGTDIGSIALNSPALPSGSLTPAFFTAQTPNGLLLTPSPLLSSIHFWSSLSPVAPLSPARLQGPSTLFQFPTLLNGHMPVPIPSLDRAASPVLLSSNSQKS
# Summary of the method: as §1
# FEV = molecular target: T7, FEV (Homo sapiens, UniProt Q99581 1-238); details: protein: recombinant; tags: N-terminal GST; dsDNA, one strand shown
# T7 sequence: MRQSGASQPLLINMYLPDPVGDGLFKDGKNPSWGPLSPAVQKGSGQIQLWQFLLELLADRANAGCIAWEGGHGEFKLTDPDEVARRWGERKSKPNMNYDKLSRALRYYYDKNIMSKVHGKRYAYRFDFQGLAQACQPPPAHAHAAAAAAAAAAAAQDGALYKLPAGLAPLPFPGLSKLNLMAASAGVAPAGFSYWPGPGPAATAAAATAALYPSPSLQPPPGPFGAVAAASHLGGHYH
# Summary of the method: as §1
# ETV5 = ETV5 (Homo sapiens, UniProt P41161 1-510); details: protein: recombinant; tags: N-terminal GST; dsDNA, one strand shown
# Summary of the method: as §1
# HSF1 = HSF1 (Homo sapiens, UniProt Q00613 1-529); details: protein: recombinant; tags: N-terminal GST; chain copies: 3; dsDNA, one strand shown
# Summary of the method: as §1
# SPIC = molecular target: T8, SPIC (Homo sapiens, UniProt Q8N5J4 1-248); details: protein: recombinant; tags: N-terminal GST; dsDNA, one strand shown
# T8 sequence: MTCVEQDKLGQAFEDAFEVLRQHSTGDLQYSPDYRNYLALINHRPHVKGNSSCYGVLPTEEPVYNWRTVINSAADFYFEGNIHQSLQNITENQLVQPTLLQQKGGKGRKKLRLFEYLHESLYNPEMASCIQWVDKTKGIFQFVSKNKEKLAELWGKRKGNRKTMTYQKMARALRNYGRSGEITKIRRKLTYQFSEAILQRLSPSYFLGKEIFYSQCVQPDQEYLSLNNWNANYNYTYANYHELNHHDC
# Summary of the method: as §1
# ELF4 = ELF4 (Homo sapiens, UniProt Q99607 1-663); details: protein: recombinant; tags: N-terminal GST; dsDNA, one strand shown
# Summary of the method: as §1
# ELK4 = molecular target: T9, ELK4 (Homo sapiens, UniProt P28324-2 1-405); details: protein: recombinant; tags: N-terminal GST; dsDNA, one strand shown
# T9 sequence: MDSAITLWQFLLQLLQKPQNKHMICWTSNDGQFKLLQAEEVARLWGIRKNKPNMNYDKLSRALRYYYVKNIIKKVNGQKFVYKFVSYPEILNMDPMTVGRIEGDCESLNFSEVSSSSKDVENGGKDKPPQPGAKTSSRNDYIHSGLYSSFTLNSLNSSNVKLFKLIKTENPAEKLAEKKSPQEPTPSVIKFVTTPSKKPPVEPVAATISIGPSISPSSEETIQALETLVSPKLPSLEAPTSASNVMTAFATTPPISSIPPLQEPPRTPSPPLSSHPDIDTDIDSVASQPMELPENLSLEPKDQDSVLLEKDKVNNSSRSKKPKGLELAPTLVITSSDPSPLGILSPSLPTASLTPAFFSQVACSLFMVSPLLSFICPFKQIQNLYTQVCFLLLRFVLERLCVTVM
# Summary of the method: as §1
# ETV2 = molecular target: T10, ETV2 (Homo sapiens, UniProt O00321 1-342); details: protein: recombinant; tags: N-terminal GST; dsDNA, one strand shown
# T10 sequence: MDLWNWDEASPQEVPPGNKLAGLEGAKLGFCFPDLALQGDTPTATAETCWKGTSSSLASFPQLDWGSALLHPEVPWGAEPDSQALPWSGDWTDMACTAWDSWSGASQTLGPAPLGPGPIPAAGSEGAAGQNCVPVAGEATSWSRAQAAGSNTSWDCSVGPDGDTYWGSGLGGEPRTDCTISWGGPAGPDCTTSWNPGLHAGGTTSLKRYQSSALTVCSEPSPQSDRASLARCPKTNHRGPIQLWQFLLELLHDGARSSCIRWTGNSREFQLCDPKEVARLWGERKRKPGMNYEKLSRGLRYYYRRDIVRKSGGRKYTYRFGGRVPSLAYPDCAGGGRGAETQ
# Summary of the method: as §1
# ELF3 = molecular target: T11, ELF3 (Homo sapiens, UniProt P78545 1-371); details: protein: recombinant; tags: N-terminal GST; dsDNA, one strand shown
# T11 sequence: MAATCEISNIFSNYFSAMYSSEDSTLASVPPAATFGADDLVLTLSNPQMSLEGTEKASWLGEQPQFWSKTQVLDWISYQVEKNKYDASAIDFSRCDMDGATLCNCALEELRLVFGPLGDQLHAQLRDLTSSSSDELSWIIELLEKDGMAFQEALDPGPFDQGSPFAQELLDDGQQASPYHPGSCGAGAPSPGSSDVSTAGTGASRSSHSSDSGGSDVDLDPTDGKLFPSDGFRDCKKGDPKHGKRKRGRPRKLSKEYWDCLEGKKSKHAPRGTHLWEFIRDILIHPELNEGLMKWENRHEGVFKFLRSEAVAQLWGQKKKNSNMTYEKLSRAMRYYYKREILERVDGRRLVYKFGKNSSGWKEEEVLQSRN
# Summary of the method: as §1
# ETV1 = ETV1 (Homo sapiens, UniProt P50549 1-477); details: protein: recombinant; tags: N-terminal GST; dsDNA, one strand shown
# Summary of the method: as §1
# ELF1, sequence (P32519 whole entry): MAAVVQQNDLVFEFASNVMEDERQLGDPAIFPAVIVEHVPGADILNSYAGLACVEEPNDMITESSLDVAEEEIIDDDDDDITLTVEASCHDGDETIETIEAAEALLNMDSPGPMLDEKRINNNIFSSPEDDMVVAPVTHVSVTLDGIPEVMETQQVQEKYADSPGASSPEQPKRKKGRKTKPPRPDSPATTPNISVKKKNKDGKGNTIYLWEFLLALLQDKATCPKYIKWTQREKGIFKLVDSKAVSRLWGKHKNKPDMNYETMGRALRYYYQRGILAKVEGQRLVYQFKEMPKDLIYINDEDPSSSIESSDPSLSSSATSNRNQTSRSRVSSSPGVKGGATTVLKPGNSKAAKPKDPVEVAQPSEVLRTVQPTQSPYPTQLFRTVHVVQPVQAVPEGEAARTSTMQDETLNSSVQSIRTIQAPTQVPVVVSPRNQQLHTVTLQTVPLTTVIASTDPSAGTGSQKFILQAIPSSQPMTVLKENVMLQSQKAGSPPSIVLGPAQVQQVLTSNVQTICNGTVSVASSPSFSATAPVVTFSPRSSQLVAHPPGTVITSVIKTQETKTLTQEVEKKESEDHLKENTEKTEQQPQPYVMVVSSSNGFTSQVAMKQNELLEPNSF
# ELF4, sequence (Q99607 whole entry): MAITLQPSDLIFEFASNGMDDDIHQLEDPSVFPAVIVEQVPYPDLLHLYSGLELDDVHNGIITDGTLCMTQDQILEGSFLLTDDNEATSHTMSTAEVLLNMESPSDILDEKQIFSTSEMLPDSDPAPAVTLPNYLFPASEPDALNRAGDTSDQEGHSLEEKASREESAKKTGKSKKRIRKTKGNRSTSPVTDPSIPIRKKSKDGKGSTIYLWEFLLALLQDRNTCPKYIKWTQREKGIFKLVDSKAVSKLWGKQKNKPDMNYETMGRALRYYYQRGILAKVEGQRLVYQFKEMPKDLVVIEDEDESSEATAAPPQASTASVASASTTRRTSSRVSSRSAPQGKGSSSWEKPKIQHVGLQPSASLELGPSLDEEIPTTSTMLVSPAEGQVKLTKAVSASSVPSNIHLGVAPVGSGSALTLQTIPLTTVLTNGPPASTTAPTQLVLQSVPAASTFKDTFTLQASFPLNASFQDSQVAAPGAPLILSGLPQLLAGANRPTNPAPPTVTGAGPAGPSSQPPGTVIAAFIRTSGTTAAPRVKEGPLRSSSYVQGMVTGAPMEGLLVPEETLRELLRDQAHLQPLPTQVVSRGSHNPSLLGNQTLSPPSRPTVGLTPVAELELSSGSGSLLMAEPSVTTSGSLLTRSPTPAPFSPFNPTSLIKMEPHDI
# SPIB, sequence (Q01892 whole entry): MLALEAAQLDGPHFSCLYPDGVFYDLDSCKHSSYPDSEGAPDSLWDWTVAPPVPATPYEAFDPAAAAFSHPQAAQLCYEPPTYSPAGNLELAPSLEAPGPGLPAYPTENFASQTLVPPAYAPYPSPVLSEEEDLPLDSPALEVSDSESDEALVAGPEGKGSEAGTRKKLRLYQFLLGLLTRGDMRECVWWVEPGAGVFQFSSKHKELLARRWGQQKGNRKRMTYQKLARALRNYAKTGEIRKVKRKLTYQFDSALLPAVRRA
# ETV1, sequence (P50549 whole entry): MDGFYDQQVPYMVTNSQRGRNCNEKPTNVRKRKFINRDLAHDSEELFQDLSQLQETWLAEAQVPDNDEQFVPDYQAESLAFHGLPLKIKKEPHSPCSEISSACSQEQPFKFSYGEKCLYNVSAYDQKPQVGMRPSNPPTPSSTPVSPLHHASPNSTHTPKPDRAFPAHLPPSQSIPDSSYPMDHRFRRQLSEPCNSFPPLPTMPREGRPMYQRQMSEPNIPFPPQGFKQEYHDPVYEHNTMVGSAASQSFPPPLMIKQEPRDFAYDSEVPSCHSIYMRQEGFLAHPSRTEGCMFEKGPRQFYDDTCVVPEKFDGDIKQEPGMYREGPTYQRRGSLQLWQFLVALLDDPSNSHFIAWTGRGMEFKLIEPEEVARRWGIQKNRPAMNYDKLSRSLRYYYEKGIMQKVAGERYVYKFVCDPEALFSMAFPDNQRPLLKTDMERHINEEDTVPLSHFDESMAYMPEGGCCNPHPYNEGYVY
# ETV5, sequence (P41161 whole entry): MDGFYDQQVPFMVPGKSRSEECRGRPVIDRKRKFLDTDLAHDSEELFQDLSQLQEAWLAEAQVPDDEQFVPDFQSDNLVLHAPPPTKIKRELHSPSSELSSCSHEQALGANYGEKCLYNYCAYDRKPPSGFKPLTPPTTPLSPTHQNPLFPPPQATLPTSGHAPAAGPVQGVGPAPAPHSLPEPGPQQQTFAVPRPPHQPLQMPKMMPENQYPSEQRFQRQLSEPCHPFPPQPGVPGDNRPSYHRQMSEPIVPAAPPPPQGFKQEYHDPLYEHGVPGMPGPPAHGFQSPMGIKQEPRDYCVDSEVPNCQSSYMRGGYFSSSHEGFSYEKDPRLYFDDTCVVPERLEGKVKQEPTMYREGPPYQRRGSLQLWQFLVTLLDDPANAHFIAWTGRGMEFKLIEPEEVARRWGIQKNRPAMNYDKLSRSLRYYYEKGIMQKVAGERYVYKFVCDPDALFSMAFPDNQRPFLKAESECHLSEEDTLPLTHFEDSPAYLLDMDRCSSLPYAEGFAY
# HSF1, sequence (Q00613 whole entry): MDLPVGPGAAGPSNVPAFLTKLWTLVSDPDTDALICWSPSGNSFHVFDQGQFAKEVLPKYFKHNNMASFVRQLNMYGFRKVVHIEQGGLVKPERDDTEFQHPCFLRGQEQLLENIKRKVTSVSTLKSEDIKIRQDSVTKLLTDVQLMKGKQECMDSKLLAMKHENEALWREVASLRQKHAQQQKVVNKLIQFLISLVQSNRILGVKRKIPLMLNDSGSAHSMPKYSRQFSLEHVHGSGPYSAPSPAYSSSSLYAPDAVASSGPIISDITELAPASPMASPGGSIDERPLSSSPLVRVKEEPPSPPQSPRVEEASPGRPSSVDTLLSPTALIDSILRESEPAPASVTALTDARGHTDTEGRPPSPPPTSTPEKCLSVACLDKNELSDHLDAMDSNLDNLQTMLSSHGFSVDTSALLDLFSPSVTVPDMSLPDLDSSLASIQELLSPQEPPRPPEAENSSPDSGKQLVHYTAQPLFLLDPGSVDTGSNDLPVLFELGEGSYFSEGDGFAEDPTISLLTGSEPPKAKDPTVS
sequence,measurement,setting,value
TGTACA,binding signal,FLI1,"1.22 fold enrichment (6-mer frequency, TF over GST control)"
same,binding signal,ELK1,"1.26 fold enrichment (6-mer frequency, TF over GST control)"
same,binding signal,GABPA,"1.1 fold enrichment (6-mer frequency, TF over GST control)"
same,binding signal,ERG,"1.24 fold enrichment (6-mer frequency, TF over GST control)"
same,binding signal,ELF1,"1.23 fold enrichment (6-mer frequency, TF over GST control)"
same,binding signal,EHF,"1.26 fold enrichment (6-mer frequency, TF over GST control)"
same,binding signal,SPI1,"1.28 fold enrichment (6-mer frequency, TF over GST control)"
same,binding signal,SPIB,"1.35 fold enrichment (6-mer frequency, TF over GST control)"
same,binding signal,ELK3,"1.11 fold enrichment (6-mer frequency, TF over GST control)"
same,binding signal,FEV,"1.24 fold enrichment (6-mer frequency, TF over GST control)"
same,binding signal,ETV5,"1.17 fold enrichment (6-mer frequency, TF over GST control)"
same,binding signal,HSF1,"1.01 fold enrichment (6-mer frequency, TF over GST control)"
same,binding signal,SPIC,"1.45 fold enrichment (6-mer frequency, TF over GST control)"
same,binding signal,ELF4,"1.36 fold enrichment (6-mer frequency, TF over GST control)"
same,binding signal,ELK4,"1.17 fold enrichment (6-mer frequency, TF over GST control)"
same,binding signal,ETV2,"1.19 fold enrichment (6-mer frequency, TF over GST control)"
same,binding signal,ELF3,"1.01 fold enrichment (6-mer frequency, TF over GST control)"
same,binding signal,ETV1,"1.15 fold enrichment (6-mer frequency, TF over GST control)"

# — article PMC7862700, “An all-to-all approach to the identification of sequence-specific readers for epigenetic DNA modifications on cytosine”
